The source of these data is PubChem BioAssay (EPA / NIEHS).

Usually AC50 stands for the concentration at which the activity in the assay is half-maximal.

Assay [1] deals with Nucleoli Translocation, AR (gene 367) (UniProt P10275). Put plainly: UPITT_HCI_U2OS_AR_TIF2_Nucleoli_Antagonist: University of Pittsburgh U2OS Androgen Receptor-Transcriptional Intermediary Factor 2 (AR-TIF2) Antagonism High Content Imaging Assay for Nucleoli Translocation (AID 2283997). The procedure, abridged:
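Measured quantity was AR-RFP fluorescence localized to nucleoli in engineered U2OS cells also bearing TIF2-GFP, acquired on automated high-content imagers. Primary testing used 20 uM compound; actives were confirmed in triplicate wells.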

For assay [2] the target is unchanged. Put plainly: UPITT_HCI_U2OS_AR_TIF2_Nucleoli_Agonist: University of Pittsburgh U2OS Androgen Receptor-Transcriptional Intermediary Factor 2 (AR-TIF2) Agonism High Content Imaging Assay for Nucleoli Translocation (AID 2283998). The procedure, abridged:
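Cells express human AR fused to red fluorescent protein and TIF2 fused to GFP. Red fluorescence in the nucleolar region was quantified by high-content imaging and fitted as gain-of-signal against a DMSO baseline. Compounds were tested at 0.195 to 50 uM final (0.5% DMSO).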

In assay [3] the target is Ratio of Nucleoli Translocation and Cytoplasm, AR (gene 367) (UniProt P10275). In words: UPITT_HCI_U2OS_AR_TIF2_Nucleoli_Cytoplasm_Ratio_Antagonist: University of Pittsburgh U2OS Androgen Receptor-Transcriptional Intermediary Factor 2 (AR-TIF2) Antagonism High Content Imaging Assay for Ratio of Nucleoli Translocation and Cytoplasm (AID 2283999).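 Also: antagonists lower the DHT-driven ratio of nucleolar to cytoplasmic red signal.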 In short, it runs like this:
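U2OS cells co-expressing RFP-tagged human AR and GFP-tagged TIF2, antagonist mode with DHT as baseline. Nucleolar-to-cytoplasmic red fluorescence ratio imaged by high-content microscopy; final compound 20 uM (0.2% DMSO) primary, 0.195–50 uM (0.5% DMSO) concentration-response.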

Assay [4] shares this target. In words: UPITT_HCI_U2OS_AR_TIF2_Nucleoli_Cytoplasm_Ratio_Agonist: University of Pittsburgh U2OS Androgen Receptor-Transcriptional Intermediary Factor 2 (AR-TIF2) Agonism High Content Imaging Assay for Ratio of Nucleoli Translocation and Cytoplasm (AID 2284000).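 Also: hits raise the red nucleolar to cytoplasm ratio above vehicle.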 The procedure, abridged: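 Read-out first: nucleolar-to-cytoplasm ratio of red (AR-RFP) signal, quantified by high-content imaging in U2OS cells co-expressing TIF2-GFP. Activity is scored as signal increase over DMSO. Single-point screening used 20 uM final (0.2% DMSO).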

A further assay has as its system DIO1 (gene 1733). In words: CCTE_GLTED_hDIO1: CCTE's human Deiodinase 1 (DIO1) Inhibition Assay, Great Lakes Toxicology and Ecology Division (GLTED) Lab (AID 2283987).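 Also: isolated human DIO1 enzyme in a cell-free setup rather than cells; enzyme activity read as free iodide liberated from substrate via Sandell-Kolthoff colorimetry.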 In short, it runs like this:
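Cell-free human DIO1 enzyme was incubated with test chemical for 3 h, and iodide released from substrate was measured by Sandell-Kolthoff absorbance. Loss of signal versus DMSO baseline indicated inhibition; plates were run in triplicate.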

The nature of assay [5]: TOX21_PR_LUC_Followup_Antagonist_viability: Viability Assessment in the Tox21 HEK293 Progesterone Receptor (PR) Antagonism Luciferase Follow-Up Assay (AID 2283940). In short, it runs like this: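 HEK293-PR-A-luc cells kept in charcoal-stripped FBS medium were plated 5 h before compound addition, then exposed 16 h at 37C; viability read as cellular ATP by luciferase luminescence, loss of signal indicating cytotoxicity.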

Assay [6] can be described thus: TOX21_PR_LUC_Followup_Agonist_viability: Viability Assessment in the Tox21 HEK293 Progesterone Receptor (PR) Agonism Luciferase Follow-Up Assay (AID 2283941).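 Also: loss of signal means cytotoxicity so actives lower viability.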 In short, it runs like this:
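HEK293-PR-A-luc cells, kept in 10% charcoal-stripped FBS medium, were treated with compounds for 16 h at 37C. Viability read as cellular ATP by luciferase-coupled luminescence; loss of signal indicates cytotoxicity.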

Assay [7] concerns the target T1, Thyroid hormone receptor alpha (Rattus norvegicus) + Thyroid hormone receptor beta (Rattus norvegicus) (UniProt P18113+P63059). Put plainly: TOX21_TR_LUC_GH3_Agonist_Followup: Tox21 GH3 Thyroid Hormone Receptor Agonism Luciferase Follow-Up Assay (AID 2283939). In short, it runs like this: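 Rat GH3 cells (1,500/well) in serum-free assay medium, treated with 15-point series, 92 uM to 5 nM final, for 24 h at 37C. Luciferase via ONE-Glo luminescence; gain of signal fitted against DMSO, T3 positive control.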

For assay [8], the target named is THRA (gene 7067) (UniProt P10827). In words: TOX21_TRA_COA_Agonist_Followup_ratio: Tox21 Thyroid Hormone Receptor alpha Agonism through Coactivator Recruitment Follow-Up Assay, Ratio (AID 2283948; active = hit-call score of the fitted dose curve at least 0.9, where 1 is the maximum; inactive = score below 0.9). In short, it runs like this:
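Read-out is the 520/495 nm emission ratio (ex 340 nm), scaled between DMSO-only wells as 0% and T3 wells as 100%. It reflects fluorescein-SRC-2 peptide recruitment to GST-TRα LBD detected via terbium anti-GST antibody.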

Assay [9] deals with THRB (gene 7068) (UniProt P10828). In words: TOX21_TRB_BLA_Agonist_Followup_ratio: Tox21 Thyroid Hormone Receptor beta Agonism Beta-lactamase (BLA) Follow-Up Assay, Ratio (AID 2283954). The procedure, abridged: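 Human TRβ LBD–GAL4 DBD fusion in GeneBLAzer UAS-bla HEK293T cells; 11 concentrations in triplicate, 18 h at 37°C/5% CO2, T3 as agonist control. CCF4-AM substrate 2 h at room temperature; 460:530 nm ratio fitted for gain of signal versus DMSO.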

Assay [10] shares this target. Put plainly: TOX21_TRB_COA_Agonist_Followup_ratio: Tox21 Thyroid Hormone Receptor beta Agonism through Coactivator Recruitment Follow-Up Assay, Ratio (AID 2283963; active = hit-call score of the fitted dose curve at least 0.9, where 1 is the maximum; inactive = score below 0.9). The procedure, abridged: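 Agonism is measured as coactivator recruitment in a purified-protein TR-FRET format, using GST-TRβ LBD at 5.0 nM, fluorescein-SRC-2 peptide at 200 nM and Tb-labeled anti-GST antibody at 2 nM. Values are 520:495 nm ratios relative to DMSO (0%) and T3 (100%).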

Assay [11] concerns the target Retinoic acid receptor RXR-alpha (Homo sapiens) (UniProt P19793). In words: TOX21_TR_RXR_BLA_Agonist_Followup_ratio: Tox21 Thyroid Hormone Receptor beta Retinoid X Receptor alpha (RXRa) Agonism Beta-lactamase (BLA) Follow-Up Assay, Ratio (AID 2283968). The procedure, abridged: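 RXRa-UAS-bla HEK293T cells, 5 h attachment at 37C/5% CO2, then 11 concentrations in triplicate for 16 h; 9-cis retinoic acid positive control. FRET-B/GCCF4-AM substrate 2 h at room temperature; 460:530 nm ratio, fitted for gain versus DMSO.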

Assay [12] in a line: TOX21_TR_RXR_BLA_Agonist_Followup_viability: Viability Assessment in the Tox21 Thyroid Hormone Receptor beta Retinoid X Receptor alpha (RXRa) Agonism Beta-lactamase (BLA) Follow-Up Assay (AID 2283970). In short, it runs like this: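 RXRa-UAS-bla HEK293T cells, 2,500/well in phenol red-free DMEM with 2% charcoal-stripped FBS, dosed for 16 h at 37C. Viability measured by CellTiter-Glo ATP luminescence; fitted bidirectionally against DMSO baseline, loss of signal indicating cytotoxicity.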

Assay [13] deals with T1, Thyroid hormone receptor alpha (Rattus norvegicus) + Thyroid hormone receptor beta (Rattus norvegicus). In words: TOX21_TR_LUC_GH3_Antagonist_Followup: Tox21 GH3 Thyroid Hormone Receptor Antagonism Luciferase Follow-Up Assay (AID 2283942). In short, it runs like this:
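Confirmatory qHTS, antagonist mode: T3 (1.0 nM final) + test cpd, 15 conc, 92 uM–5nM final, GH3 rat pituitary line, 24 h, 37C. Luc reporter, RLU vs DMSO.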

In assay [14] the target is THRA (gene 7067) (UniProt P10827). Put plainly: TOX21_TRA_COA_Antagonist_Followup_ratio: Tox21 Thyroid Hormone Receptor alpha Antagonism through Coactivator Recruitment Follow-Up Assay, Ratio (AID 2283953). The procedure, abridged: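 520:495 nm emission ratio (excitation 340 nm) reports fluorescein-SRC-2 peptide recruitment to GST-TRα LBD by TR-FRET with Tb anti-GST antibody. Values were normalized to DMSO (0%) and T3 control wells (100%); loss of signal indicated antagonism.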

Assay [15] concerns the target THRB (gene 7068) (UniProt P10828). Put plainly: TOX21_TRB_BLA_Antagonist_Followup_ratio: Tox21 Thyroid Hormone Receptor beta Antagonism Beta-lactamase (BLA) Follow-Up Assay, Ratio (AID 2283958). In short, it runs like this: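 HEK293T cells with a GAL4-TRb LBD fusion and UAS-bla reporter, 3,000 cells/well in phenol red-free DMEM with 2% charcoal-stripped FBS. Exposed 18 h at 37C to 11 concentrations in triplicate; CCF4 460:530 nm ratio after 2 h, DMSO-referenced.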

Assay [16] can be described thus: TOX21_TRB_BLA_Antagonist_Followup_viability: Viability Assessment in the Tox21 Thyroid Hormone Receptor beta Antagonism Beta-lactamase (BLA) Follow-Up Assay (AID 2283961). In short, it runs like this:
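HEK293T cells stably expressing GAL4-DBD/human TRβ-LBD with UAS-bla reporter, 3,000 cells/well in phenol red-free DMEM, 2% charcoal-stripped FBS. Compounds at 11 concentrations in triplicate, 18 h at 37C/5% CO2; viability by CellTiter-Glo luminescence after 30 min at room temperature.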

For assay [17], the target named is THRB (gene 7068) (UniProt P10828). In words: TOX21_TRB_COA_Antagonist_Followup_ratio: Tox21 Thyroid Hormone Receptor beta Antagonism through Coactivator Recruitment Follow-Up Assay, Ratio (AID 2283967). In short, it runs like this:
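Test compound was incubated with 5.0 nM GST-TRβ LBD in 0.10% BSA. Then 200 nM fluorescein-SRC-2 peptide and 2 nM terbium anti-GST antibody were added. TR-FRET (520:495 nm) was measured and normalized to DMSO and T3 controls.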

Assay [18] concerns the target Retinoic acid receptor RXR-alpha (Homo sapiens) (UniProt P19793). In words: TOX21_TR_RXR_BLA_Antagonist_Followup_ratio: Tox21 Thyroid Hormone Receptor beta Retinoid X Receptor alpha (RXRa) Antagonism Beta-lactamase (BLA) Follow-Up Assay, Ratio (AID 2283972). The procedure, abridged: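 RXRa-UAS-bla HEK293T cells in phenol red-free DMEM with 2% charcoal-stripped FBS; compounds at 11 concentrations in triplicate, 16 h at 37C. LiveBLAzer FRET-B/CCF4-AM substrate 2 h at room temperature; read as 460:530 nm ratio versus DMSO.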

Assay [19] is described as follows: TOX21_TR_RXR_BLA_Antagonist_Followup_viability: Viability Assessment in the Tox21 Thyroid Hormone Receptor beta Retinoid X Receptor alpha (RXRa) Antagonism Beta-lactamase (BLA) Follow-Up Assay (AID 2283979). In short, it runs like this:
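Follow-up compounds (11 concentrations, triplicate) were incubated 16 h at 37C/5% CO2 with HEK293T RXRa-bla cells seeded at 2,500/well in charcoal-stripped-serum medium. ATP content by CellTiter-Glo luminescence gave viability; curves fitted in both directions against DMSO.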

Records with an inconclusive call do not appear. Activity calls are given as the source filed them. The calls were made as follows, unless noted: active = hit-call score of the fitted dose curve at least 0.9, where 1 is the maximum; inconclusive = response in the unintended direction; inactive = score below 0.9.

Sequence of Ratio of Nucleoli Translocation and Cytoplasm, AR (gene 367) (P10275 whole entry, looked up): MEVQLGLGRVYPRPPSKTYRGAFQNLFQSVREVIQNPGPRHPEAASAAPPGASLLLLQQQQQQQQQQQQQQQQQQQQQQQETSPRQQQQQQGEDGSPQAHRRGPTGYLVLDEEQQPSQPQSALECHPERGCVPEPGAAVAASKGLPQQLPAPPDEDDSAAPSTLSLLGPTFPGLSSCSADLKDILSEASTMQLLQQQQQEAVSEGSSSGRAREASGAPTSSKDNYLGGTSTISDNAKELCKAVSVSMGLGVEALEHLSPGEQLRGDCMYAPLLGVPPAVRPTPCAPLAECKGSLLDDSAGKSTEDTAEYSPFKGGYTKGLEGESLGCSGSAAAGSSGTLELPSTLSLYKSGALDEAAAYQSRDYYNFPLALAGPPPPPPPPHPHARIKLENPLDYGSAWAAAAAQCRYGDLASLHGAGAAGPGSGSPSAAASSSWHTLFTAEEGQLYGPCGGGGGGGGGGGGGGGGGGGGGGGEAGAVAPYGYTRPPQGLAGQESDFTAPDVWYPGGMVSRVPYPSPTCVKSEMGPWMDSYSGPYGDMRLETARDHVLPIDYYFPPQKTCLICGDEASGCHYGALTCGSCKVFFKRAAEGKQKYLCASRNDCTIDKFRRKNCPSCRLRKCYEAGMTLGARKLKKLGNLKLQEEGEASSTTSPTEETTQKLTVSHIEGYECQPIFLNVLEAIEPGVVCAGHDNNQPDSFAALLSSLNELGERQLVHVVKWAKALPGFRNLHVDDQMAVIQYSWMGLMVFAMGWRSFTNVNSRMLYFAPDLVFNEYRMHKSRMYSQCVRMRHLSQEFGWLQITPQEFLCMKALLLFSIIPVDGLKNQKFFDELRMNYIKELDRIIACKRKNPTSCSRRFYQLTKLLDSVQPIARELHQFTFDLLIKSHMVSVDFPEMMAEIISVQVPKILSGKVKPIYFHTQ
Sequence of Nucleoli Translocation, AR (gene 367) (P10275 whole entry, looked up): as above
Sequence of THRB (gene 7068) (P10828 whole entry, looked up, the tested form may be a part): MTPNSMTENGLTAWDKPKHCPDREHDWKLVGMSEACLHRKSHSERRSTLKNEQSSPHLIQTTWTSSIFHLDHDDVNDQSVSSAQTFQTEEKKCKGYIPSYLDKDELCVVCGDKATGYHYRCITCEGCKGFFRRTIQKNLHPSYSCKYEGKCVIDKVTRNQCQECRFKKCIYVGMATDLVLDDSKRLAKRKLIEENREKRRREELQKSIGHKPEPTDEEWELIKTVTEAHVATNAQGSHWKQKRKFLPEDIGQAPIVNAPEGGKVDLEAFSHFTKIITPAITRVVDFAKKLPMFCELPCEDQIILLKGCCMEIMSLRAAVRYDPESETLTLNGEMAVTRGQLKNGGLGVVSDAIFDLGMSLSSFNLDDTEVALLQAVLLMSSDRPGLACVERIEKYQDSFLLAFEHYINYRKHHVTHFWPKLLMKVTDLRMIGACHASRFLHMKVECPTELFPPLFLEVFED
Sequence of Retinoic acid receptor RXR-alpha (Homo sapiens) (P19793 whole entry, looked up): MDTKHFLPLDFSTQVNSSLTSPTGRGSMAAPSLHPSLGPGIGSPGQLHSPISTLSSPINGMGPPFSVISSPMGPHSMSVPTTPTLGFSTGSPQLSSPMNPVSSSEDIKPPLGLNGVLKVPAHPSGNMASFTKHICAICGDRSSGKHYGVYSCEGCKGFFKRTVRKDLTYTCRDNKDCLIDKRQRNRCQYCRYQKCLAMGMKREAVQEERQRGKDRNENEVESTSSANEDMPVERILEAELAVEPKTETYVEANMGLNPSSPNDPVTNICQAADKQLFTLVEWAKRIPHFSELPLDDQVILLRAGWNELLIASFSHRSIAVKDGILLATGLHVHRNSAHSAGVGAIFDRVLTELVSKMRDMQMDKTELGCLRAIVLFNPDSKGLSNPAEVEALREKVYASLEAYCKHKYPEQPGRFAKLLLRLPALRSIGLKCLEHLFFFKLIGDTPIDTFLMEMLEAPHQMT
Sequence of THRA (gene 7067) (P10827 whole entry, looked up, the tested form may be a part): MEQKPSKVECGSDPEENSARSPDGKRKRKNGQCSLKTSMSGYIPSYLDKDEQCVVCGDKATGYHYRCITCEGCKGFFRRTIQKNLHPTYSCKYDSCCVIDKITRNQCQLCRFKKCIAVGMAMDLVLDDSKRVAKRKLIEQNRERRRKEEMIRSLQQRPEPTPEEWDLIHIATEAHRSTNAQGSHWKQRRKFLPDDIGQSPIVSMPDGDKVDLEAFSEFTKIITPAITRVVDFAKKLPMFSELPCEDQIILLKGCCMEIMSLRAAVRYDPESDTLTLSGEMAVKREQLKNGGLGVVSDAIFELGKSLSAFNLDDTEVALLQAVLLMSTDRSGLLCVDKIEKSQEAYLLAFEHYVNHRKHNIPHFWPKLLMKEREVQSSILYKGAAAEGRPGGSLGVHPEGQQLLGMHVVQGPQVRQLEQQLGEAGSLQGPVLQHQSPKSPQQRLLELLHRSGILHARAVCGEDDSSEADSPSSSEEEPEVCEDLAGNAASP
T1 sequence (P63059 whole entry, looked up): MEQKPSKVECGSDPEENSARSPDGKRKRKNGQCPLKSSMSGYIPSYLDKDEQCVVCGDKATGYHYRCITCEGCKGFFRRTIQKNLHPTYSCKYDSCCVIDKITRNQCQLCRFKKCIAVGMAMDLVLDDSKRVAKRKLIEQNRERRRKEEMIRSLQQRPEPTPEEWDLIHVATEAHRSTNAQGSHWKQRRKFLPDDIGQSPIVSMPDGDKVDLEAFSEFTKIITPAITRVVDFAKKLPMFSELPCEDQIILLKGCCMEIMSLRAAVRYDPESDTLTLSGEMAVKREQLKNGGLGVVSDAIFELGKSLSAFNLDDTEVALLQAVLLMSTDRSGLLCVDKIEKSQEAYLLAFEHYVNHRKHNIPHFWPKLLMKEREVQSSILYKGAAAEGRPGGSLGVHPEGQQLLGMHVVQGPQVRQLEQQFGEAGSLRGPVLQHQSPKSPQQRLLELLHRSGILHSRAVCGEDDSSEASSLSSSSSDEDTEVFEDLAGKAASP
T1 sequence (P18113 whole entry, looked up): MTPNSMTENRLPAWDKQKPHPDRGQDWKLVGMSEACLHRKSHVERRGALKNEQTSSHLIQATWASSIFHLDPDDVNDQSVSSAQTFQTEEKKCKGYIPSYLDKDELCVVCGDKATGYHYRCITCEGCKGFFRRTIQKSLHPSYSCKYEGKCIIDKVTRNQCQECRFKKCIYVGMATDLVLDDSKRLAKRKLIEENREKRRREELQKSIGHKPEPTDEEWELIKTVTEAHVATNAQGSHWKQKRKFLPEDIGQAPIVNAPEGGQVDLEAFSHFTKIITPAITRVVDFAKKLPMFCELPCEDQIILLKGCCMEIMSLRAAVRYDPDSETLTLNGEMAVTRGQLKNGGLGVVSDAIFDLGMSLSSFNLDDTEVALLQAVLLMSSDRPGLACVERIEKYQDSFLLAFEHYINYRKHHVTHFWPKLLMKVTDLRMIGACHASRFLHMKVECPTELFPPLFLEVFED

Consider `CC(C)(Oc1ccc(C2CC2(Cl)Cl)cc1)C(=O)O` (centres undefined), for which the result in assay [1], in assay [2], in assay [3] and in assay [4] was inactive.

`CC/C=C\C/C=C\C/C=C\CCCCCCCC(=O)O`: the AC50 in the assay with DIO1 (gene 1733) was 20.6 µM (active).

As to `Cc1ccc(C(C)c2ccc(C)c(C)c2)cc1C`, the molecule was called inactive in [5] and in assay [6].

As for `O=S(=O)(O)c1ccccc1C=Cc1ccc(-c2ccc(C=Cc3ccccc3S(=O)(=O)O)cc2)cc1`, the AC50 with DIO1 (gene 1733) is 100 µM (active).

Consider `Nc1ccc(-c2ccc(F)cc2)cc1`, for which the call in assay [5] and in assay [6] was inactive.

Consider `NC(CO)(CO)CO`, for which the figures for the AC50 (in [7]; in the assay with THRA (gene 7067) [8]) were 10.6 µM (active) and 40.6 µM (active), respectively. Moreover, the result (with THRB (gene 7068) [9]; with THRB (gene 7068) [10]; in assay [11]; in [12]) was inactive.

In the case of `Oc1ccc(Cl)cc1Cc1cc(Cl)ccc1O`, the AC50 in assay [13] was 18.7 µM (active); with THRB (gene 7068) [15] it was 38.3 µM (active); in [16] it was 23.5 µM (active); with THRB (gene 7068) [17], 38.3 µM (active); in assay [18], 38.3 µM (active); in assay [19] it was 5.34 µM (active). In addition, the AC50 with DIO1 (gene 1733) was 99.8 µM (active); in assay [1], 12.1 µM (active); in [2] it was 1.77 µM (active); in assay [3], 16.3 µM (active). Also, the result (in the assay with THRA (gene 7067) [14]; in assay [4]) was inactive.

Consider `N=c1ccn2c(n1)O[C@H]1[C@H](O)[C@@H](CO)O[C@H]12`, for which the result (in assay [13]; with THRB (gene 7068) [15]; in [16]; in the assay with THRB (gene 7068) [17]; in [19]) was inactive.

Take `COc1ccc(C(Cl)=C(c2ccc(OC)cc2)c2ccc(OC)cc2)cc1`: the molecule was classed as inactive (in [5]; in assay [6]; in assay [13]; with THRB (gene 7068) [15]; in assay [16]; in [18]). Besides, the call in assay [19] was inactive.

With `C[Si](C)O[Si](C)(C)O[Si](C)(C)O[Si](C)C`, the outcome (with THRA (gene 7067) [8]; with THRB (gene 7068) [10]; in [11]; in assay [12]) was inactive.

Regarding `CCCCCCC(O)CO` (centres undefined), the result (in assay [7]; with THRA (gene 7067) [8]; with THRB (gene 7068) [9]; in the assay with THRB (gene 7068) [10]; in [11]; in assay [12]) was inactive.

As to `CC(C)=CCC[C@H](C)CCO`, the result in assay [1], in assay [2], in [3] and in assay [4] was inactive.
